IL1B secr inh: inhibitors of inflammasome signaling (IL-1 beta secretion) | THP-1 LPS/ATP IL-1B secretion, AlphaLISA, 16 h; active compounds read low | activity change, % at 57.5 µM | actives 4.7% (n = 360,000); in the data active means activity change below about -50%; inconclusive means mostly about -30% to -49%
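THP-1 cells pretreated 1 hr with compounds (up to 57.5 uM final), then stimulated with LPS (250 ng/mL final) plus ATP (1.25 mM final); secreted IL-1B measured by AlphaLISA after 16 hr, decreased signal indicating inhibition.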
HT1080NT lethal: kills 2HG-producing HT-1080-NT fibrosarcoma cells | actives 1.6% (n = 360,000) | HT-1080-NT fibrosarcoma viability, CellTiter-Glo ATP luminescence, 48 h | AID 686970 | Potency, µM (titrated, usually from 46.1 µM), for inactives: top-dose activity, negative = less viability, hits mostly cytotoxic;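 further: NT is the 2HG producing partner of a matched IDH1 knockdown line; potency means the concentration at half of the fitted maximal effect; 0% = DMSO-treated cells and -100% = media-only wells without cells; nearly all actives have a fitted effect of over 55% in size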
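Fibrosarcoma NT cells, 750 per well in 5% FBS RPMI, were exposed to compound for 48 hours. Viability: CellTiter-Glo luminescence.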
HT1080 IDH1KD tx: HT-1080 IDH1 knockdown cell toxicity (counter line) | AID 686971 | actives 2% (n = 360,000) | Potency, µM (titrated, usually from 46.1 µM), for inactives: at the top dose activity, negative = toxicity, actives largely listed as cytotoxic | HT-1080 IDH1 knockdown viability, ATP luminescence, 48 h;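 further: potency means the concentration at half of the fitted maximal effect; 0% = DMSO wells and -100% = cell-free medium wells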
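% activity derives from luminescence (CellTiter-Glo), normalised to DMSO and no-cell wells. HT-1080-IDH1KD cells, 750/well, had 48 h compound exposure at 37 °C.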
DT40 TDP1 no CPT: qHTS for Inhibitors of human tyrosyl-DNA phosphodiesterase 1 (TDP1): qHTS in cells in absence of CPT. actives 15% (n = 420,000). AID 686978, 2013. DT40 Tdp1-/- hTDP1 cells, no CPT, ATP luminescence, 48 h. Potency, µM (highest dose often 46.2 µM), without a hit: top-dose activity change, negative = growth inhibition, most hits filed as inhibitors; further: potency means the concentration at half of the fitted maximal effect; nearly all actives have a fitted effect of over 55% in size
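Growth kinetics read by CellTiter-Glo luminescence after ≥48 hr at 37 °C. Cells: DT40 Tdp1-/- stably carrying human TDP1, 400 per well, compound exposure in the absence of CPT (DMSO vehicle).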
ELG1 DNA repair: inhibitors of ELG1-dependent DNA repair in HEK293T cells; HEK293T ELG1-luciferase reporter, luminescence, 16 h; DNA damage induced by 5-fluorouridine; Potency, µM (series often up to 46.1 µM), without a hit: top-dose activity change, negative = inhibition, actives largely listed as inhibitors; actives 2.3% (n = 330,000); further: potency means the concentration at half of the fitted maximal effect; nearly all actives have a fitted effect of over 55% in size
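Cells (2,000 per well) received 5-fluorouridine plus test compound or DMSO and were incubated 16 hr at 37 °C, 5% CO2. Luciferase activity was read by luminescence 30 min after ONE-Glo addition; signal suppression marked inhibition of damage-induced ELG1 function.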
DT40 TDP1 CPT: DT40-hTDP1 cell growth loss with CPT | actives 12% (n = 420,000) | AID 686979 | Potency, µM (highest dose often 46.2 µM), for inactives: at the highest dose activity change, negative = growth inhibition, most hits filed as inhibitors | chicken DT40 Tdp1-/-;hTDP1 cells + 20 nM CPT, ATP luminescence, 48 h; further: potency means the concentration at half of the fitted maximal effect; nearly all actives have a fitted effect of over 55% in size
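Chicken DT40 Tdp1-/- cells complemented with human TDP1, 400 cells/well, exposed to compounds plus 20 nM camptothecin for at least 48 h at 37 C; viability read as ATP content by CellTiter-Glo luminescence.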
* = called active by the depositor; [ ] = remark or other dose. This is a sample that favours compounds with a hit; in the whole collection about 19% have one here. Unless noted, the call rests on the fitted dose curve; in most records, active means well fitted curve in the direction sought with a large enough effect; inconclusive means small, poorly fitted or top-dose-only effect, or another doubt; inactive means no such curve, though single readings can be large; an effect the other way counts as inactive or inconclusive. Unless noted, on the % scale 0 is the no-effect control and ±100 the full control effect.

Screening CC1(c2nnnn2C2CCCCC2)CCC(=O)N1Cc1ccc2c(c1)OCO2 (centres undefined) returned IL1B secr inh 41, HT1080NT lethal 20%, HT1080 IDH1KD tx 23%, DT40 TDP1 no CPT -19% and DT40 TDP1 CPT -3%.
Screening COc1cccc(CNC(=O)c2cc(C)nc3c2c(C)nn3-c2ccc(C)cc2)c1 returned DT40 TDP1 no CPT 16µM* and DT40 TDP1 CPT inconclusive.
`COc1ccc(OC)c(Nc2cc(-c3ccccc3)nc(N)n2)c1` gave IL1B secr inh -25, HT1080NT lethal 1.5µM*, HT1080 IDH1KD tx 1.5µM*, DT40 TDP1 no CPT 0.73µM*, ELG1 DNA repair -3% and DT40 TDP1 CPT 0.65µM*.
CCN(CC)C(CNC(=O)CSc1nnnn1-c1c(C)cccc1C)c1ccco1 (centres undefined) was read as IL1B secr inh -1, HT1080NT lethal -2%, HT1080 IDH1KD tx 7%, DT40 TDP1 no CPT inconclusive, ELG1 DNA repair -6% and DT40 TDP1 CPT inconclusive.
COc1ccc(C(=O)NCCc2sc(-c3ccc(Cl)cc3)nc2C)c(OC)c1 was read as DT40 TDP1 no CPT inconclusive and DT40 TDP1 CPT 16µM*.
COc1cccc(NC(=O)c2ccc3nc(C)sc3c2)c1 was read as IL1B secr inh -22, HT1080NT lethal 15%, HT1080 IDH1KD tx 10%, DT40 TDP1 no CPT inconclusive, ELG1 DNA repair inconclusive and DT40 TDP1 CPT 18µM*.
For CCCCSc1nnc2n(-c3cccc(C)c3)c(=O)c3c4c(sc3n12)CCCC4 the results were DT40 TDP1 no CPT 16µM* and DT40 TDP1 CPT inconclusive.
Screening COc1cccc(C(=O)Nc2cc(C)nn2-c2ccccc2)c1OC returned IL1B secr inh 1, HT1080NT lethal -1%, HT1080 IDH1KD tx -15%, DT40 TDP1 no CPT 23µM*, ELG1 DNA repair -25% and DT40 TDP1 CPT inconclusive.
Screening CCOc1nc(NCCN2CCOCC2)nc(NC(C)C)n1 returned IL1B secr inh -6, HT1080NT lethal 0%, HT1080 IDH1KD tx -4%, DT40 TDP1 no CPT -16%, ELG1 DNA repair 23% and DT40 TDP1 CPT -2%.
`COc1ccc(C)cc1NC(=O)CNC(c1ccccc1)c1ccc(C)cc1` (centres undefined) gave IL1B secr inh 115, HT1080NT lethal inconclusive, HT1080 IDH1KD tx 5.2µM*, DT40 TDP1 no CPT 3.3µM*, ELG1 DNA repair 6.5µM* and DT40 TDP1 CPT 3.3µM*.
O=S(=O)(c1ccccc1)N1CCN=C1SCc1c(F)cccc1Cl was read as IL1B secr inh 8, HT1080NT lethal -1%, HT1080 IDH1KD tx -4%, DT40 TDP1 no CPT inconclusive, ELG1 DNA repair 1% and DT40 TDP1 CPT 13µM*.
COc1ccc(N=c2oc3c(OC)cccc3cc2C(=O)NCc2ccco2)cc1OC was read as IL1B secr inh 19, HT1080NT lethal 0%, HT1080 IDH1KD tx 11%, DT40 TDP1 no CPT 7.3µM*, ELG1 DNA repair inconclusive and DT40 TDP1 CPT 12µM*.
For CCN(CC(=O)NC1CC1)S(=O)(=O)c1ccccc1 the results were IL1B secr inh 8, HT1080NT lethal 6%, HT1080 IDH1KD tx 20%, DT40 TDP1 no CPT 17%, ELG1 DNA repair 4% and DT40 TDP1 CPT 10%.
Screening COC(=O)N1CCC2(CC1)CCN(c1ccccc1)CC2 returned DT40 TDP1 no CPT inconclusive and DT40 TDP1 CPT -15%.
For CCCCCCN1CC(O)=C(c2nc3ccccc3[nH]2)C1=N the results were IL1B secr inh 14, HT1080NT lethal 5%, HT1080 IDH1KD tx -25%, DT40 TDP1 no CPT -2%, ELG1 DNA repair inconclusive and DT40 TDP1 CPT -1%.
Screening CCN(CC)c1ccc(/C=N\NC(=O)c2cccc3cc[nH]c23)cc1 returned IL1B secr inh 15, HT1080NT lethal inconclusive, HT1080 IDH1KD tx 5.2µM*, DT40 TDP1 no CPT 2.9µM*, ELG1 DNA repair inconclusive and DT40 TDP1 CPT 5.2µM*.
For N#CC1=C(SCc2ccccc2)NC(=O)CC1c1ccc(O)cc1 (centres undefined) the results were IL1B secr inh -3, HT1080NT lethal 4%, HT1080 IDH1KD tx 8%, DT40 TDP1 no CPT inconclusive, ELG1 DNA repair -10% and DT40 TDP1 CPT -13%.
For O=C(NNC(=O)C1CCCN(S(=O)(=O)c2cccc(F)c2)C1)C1CC1 (centres undefined) the results were IL1B secr inh -10, HT1080NT lethal -3%, HT1080 IDH1KD tx -25%, DT40 TDP1 no CPT -14%, ELG1 DNA repair 10% and DT40 TDP1 CPT 2%.
For CCc1ccc(-n2c(SCc3cccc(F)c3)nc3[nH]ncc3c2=O)cc1 the results were DT40 TDP1 no CPT 16µM* and DT40 TDP1 CPT 21µM*.
For COc1ccccc1N(C)S(=O)(=O)c1ccc(C(=O)Nc2cc(OC)c(OC)c(OC)c2)cc1 the results were IL1B secr inh -17, HT1080NT lethal -11%, HT1080 IDH1KD tx -15%, DT40 TDP1 no CPT 12µM* and DT40 TDP1 CPT 16µM*.
For CCOc1ccc(CCN2C(=O)C(=O)N([C@@H](Cc3ccccc3)CN3CCC[C@H]3CN3C(=O)C(=O)NC[C@@H]3Cc3ccccc3)C[C@@H]2CC(C)C)cc1 the results were IL1B secr inh -79*, HT1080NT lethal -7%, HT1080 IDH1KD tx 1%, DT40 TDP1 no CPT 18µM* and DT40 TDP1 CPT inconclusive.
`COc1ccc(Nc2cc(C)c3cc(NC(=O)Cc4c(F)cccc4Cl)ccc3n2)cc1` gave DT40 TDP1 no CPT 13µM* and DT40 TDP1 CPT 16µM*.
CC1CCCC(NC(=O)Cn2cc(Br)ccc2=O)C1C (centres undefined) was read as IL1B secr inh 4, HT1080NT lethal 5%, HT1080 IDH1KD tx 11%, DT40 TDP1 no CPT 2%, ELG1 DNA repair 20% and DT40 TDP1 CPT inconclusive.

From PubChem BioAssay
